# Source: PubChem BioAssay (NCATS)
# Results filed as inconclusive are left out. Active and inactive are the calls of the source. Unless noted, calls follow the shape of the full dose curve.
# Assays:
# [1] = molecular target: Catechol O-methyltransferase (Homo sapiens) (UniProt P21964); test: Confirmatory Screen for Target Class Profiling of Small Molecule Inhibitors of Methyltransferases (AID 1745852); details: MTase-Glo luminescence, SAH detection, recombinant enzyme; measured here: COMT max response; stronger effect = lower value; also: potency is read from the fitted curve at half-maximal effect; as to activity change, negative = inhibition: % is scaled to controls: 0 for no effect and ±100 for the full control effect
# [2] = molecular target: Guanidinoacetate N-methyltransferase (Homo sapiens) (UniProt Q14353); test: as above; details: MTase-Glo luminescence, SAH detection, recombinant enzyme; activity change, negative = inhibition: at 57.3 µM (top of the series) unless noted; series mostly up to 57.3 µM
# [3] = molecular target: Nicotinamide N-methyltransferase (Homo sapiens) (UniProt P40261); test: as above; details: MTase-Glo luminescence, SAH detection, recombinant enzyme; measured here: NNMT max response; stronger effect = lower value
# [4] = molecular target: Phenylethanolamine N-methyltransferase (Homo sapiens) (UniProt P11086); test: as above; details: MTase-Glo luminescence, SAH detection, recombinant enzyme; measured here: PNMT max response; stronger effect = lower value
# [5] = NCATS anti-infectives library activity on HEK293 viability as a counter-qHTS vs the C. elegans viability qHTS (AID 1745854; active = well fitted curve in the direction sought with a large enough effect; an effect the other way counts as inactive or inconclusive;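 also: HEK293 cells exposed to compounds for 24 hr before the viability read; % is scaled to controls: 0 for no effect and ±100 for the full control effect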); details: HEK293 viability counter-screen; series mostly up to 41.8 µM
# How it was run: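 HEK293 cells (1,500/well) exposed 24 hr at 37C to 1:5 titrations, up to 41.7 uM final; counter-screen to a C. elegans viability qHTS. Viability by CellTiter-Glo luminescence after 10 min at room temperature; digitonin as control.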
# [6] = qHTS drug screen for cell cycle checkpoint inhibitors in PARPi-resistant BRCA-mutant ovarian cancer cell lines. (AID 1963452); details: PEO1/OlaR viability, CellTiter-Glo luminescence, 96 h, stronger effect = lower value
# How it was run: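 PEO1, PEO4 and PEO1/OlaR ovarian cancer cells, 600 per well, exposed 96 h at 37C to a dilution series. Viability read by CellTiter-Glo luminescence, normalized to DMSO and empty wells; activity summarized as Z-AUC.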
# [7] = molecular target: Glutathione peroxidase 1 (Homo sapiens) (UniProt P07203); test: Primary qHTS Assay for Inhibitors of Recombinant Selenoprotein Glutathione Peroxidase 1 (GPX1) (AID 1845191; active = well fitted curve in the direction sought with a large enough effect; an effect the other way counts as inactive or inconclusive; also: nearly all actives have a fitted effect of over 65% in size); details: recombinant GPX1, GR-coupled NADPH fluorescence, 15 min; series mostly up to 48.8 µM
# How it was run: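 10 nM GPX1 + cpd, 30 min RT; start w/ 1 mM GSH, 0.5 mM cumene hydroperoxide, 0.5 mM NADPH, 100 nM GR, 0.01% BSA; buffer 50 mM Tris-HCl pH 7.5, 2 mM EDTA, 150 mM NaCl; Fl 340/450, 0 & 15 min.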
# Chain of Nicotinamide N-methyltransferase (Homo sapiens) (P40261 whole entry, looked up): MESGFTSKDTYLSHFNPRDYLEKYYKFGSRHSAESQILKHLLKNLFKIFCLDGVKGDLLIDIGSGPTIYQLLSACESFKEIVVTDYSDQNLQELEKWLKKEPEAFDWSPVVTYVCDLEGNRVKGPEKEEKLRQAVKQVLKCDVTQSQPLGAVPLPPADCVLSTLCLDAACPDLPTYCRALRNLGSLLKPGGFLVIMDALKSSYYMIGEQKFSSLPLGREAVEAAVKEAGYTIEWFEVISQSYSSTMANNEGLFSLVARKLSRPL
# Chain of Phenylethanolamine N-methyltransferase (Homo sapiens) (P11086 whole entry, looked up): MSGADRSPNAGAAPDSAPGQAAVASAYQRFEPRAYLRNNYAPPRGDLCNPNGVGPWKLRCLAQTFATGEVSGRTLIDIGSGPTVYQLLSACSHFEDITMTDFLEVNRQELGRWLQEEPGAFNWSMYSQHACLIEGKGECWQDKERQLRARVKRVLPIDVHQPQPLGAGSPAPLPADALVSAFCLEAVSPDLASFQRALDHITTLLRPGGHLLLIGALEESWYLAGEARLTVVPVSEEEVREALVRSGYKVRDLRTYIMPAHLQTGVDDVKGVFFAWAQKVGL
# Chain of Catechol O-methyltransferase (Homo sapiens) (P21964 whole entry, looked up): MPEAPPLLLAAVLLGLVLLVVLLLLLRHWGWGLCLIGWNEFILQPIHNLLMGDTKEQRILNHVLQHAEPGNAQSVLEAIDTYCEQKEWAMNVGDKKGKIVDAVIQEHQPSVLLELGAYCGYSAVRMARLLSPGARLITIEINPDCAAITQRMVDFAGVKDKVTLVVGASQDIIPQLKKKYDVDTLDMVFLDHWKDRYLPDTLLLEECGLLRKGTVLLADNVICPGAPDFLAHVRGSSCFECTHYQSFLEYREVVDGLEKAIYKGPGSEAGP
# Chain of Glutathione peroxidase 1 (Homo sapiens) (P07203 whole entry, looked up): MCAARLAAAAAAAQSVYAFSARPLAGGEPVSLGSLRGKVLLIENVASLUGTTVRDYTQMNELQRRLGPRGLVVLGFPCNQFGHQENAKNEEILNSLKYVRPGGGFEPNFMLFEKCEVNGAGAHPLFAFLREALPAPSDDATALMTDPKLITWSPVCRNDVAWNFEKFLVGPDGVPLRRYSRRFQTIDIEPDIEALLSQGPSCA
compound,measurement,setting,value
NC(=O)c1cccc2[nH]c(-c3ccc([C@@H]4CCCN4)cc3F)nc12,activity,[1],-9.14%
same,"activity change, negative = inhibition",[2],-8.18%
same,activity,[3],-23.8%
same,activity,[4],-6.69%
same,Potency,[5],inactive
same,Z-AUC,[6],-0.692 (inactive)
same,Z-AUC,[6]; measured here: PEO1 parental Z-AUC,-1.03
same,Z-AUC,[6]; measured here: PEO4 Z-AUC,-0.377
COc1ccccc1N1CCN(S(=O)(=O)c2cccc3c2C(=O)c2ccccc2C3=O)CC1,activity,[1],-3.23%
same,"activity change, negative = inhibition",[2],2.86%
same,activity,[3],-1.31%
same,activity,[4],-8.85%
c1ccc(Cn2cc(CN3CCN(c4ccncc4)CC3)c(-c3cc4ccccc4o3)n2)cc1,activity,[1],5.39%
same,"activity change, negative = inhibition",[2],12.1%
same,activity,[3],1.15%
same,activity,[4],6.65%
O=C(CCCc1nnc2n3nc(-c4ccccc4)nc3c3ccccc3n12)NCCCN1CCCCC1,activity,[1],-1.71%
same,"activity change, negative = inhibition",[2],0%
same,activity,[3],2.5%
same,activity,[4],0.451%
CC(C)CCn1c(=O)c2ccccc2n2c(CCC(=O)N3CCN(Cc4ccccc4)CC3)nnc12,activity,[1],3.34%
same,"activity change, negative = inhibition",[2],0%
same,activity,[3],-63.2%
same,activity,[4],-0.865%
N#Cc1cnc(N2CC3CCC(C2)N3CC(F)(F)F)s1,activity,[1],-0.326%
same,"activity change, negative = inhibition",[2],-4.72% [at 85.7 µM]
same,activity,[3],-7.9%
same,activity,[4],-0.128%
CCCC1c2cccn2CCN1C(=O)Nc1ccccc1Br (configuration not stated),activity,[1],-6.73%
same,"activity change, negative = inhibition",[2],-3.12%
same,activity,[3],-13.8%
same,activity,[4],-7.98%
Cc1cnccc1NCCn1ccnc1-c1cc2n(n1)CCCNC2,activity,[1],-0.636%
same,"activity change, negative = inhibition",[2],2.5%
same,activity,[3],0.35%
same,activity,[4],0.494%
CC(C)CCN1CC2(CCCN(C(=O)c3ccn(C)c(=O)c3)C2)CCC1=O (configuration not stated),activity,[1],5.04%
same,"activity change, negative = inhibition",[2],8.37%
same,activity,[3],3.97%
same,activity,[4],1.77%
CCCC1c2cccn2CCN1C(=O)Nc1cc(Cl)ccc1C (configuration not stated),activity,[1],1.08%
same,Potency,[2],inactive
same,activity,[3],-4.96%
same,activity,[4],-0.621%
Cn1cc(-c2cc3c(ccn3Cc3ccncc3)c(N3CCOCC3)n2)cn1,activity,[1],-2.2%
same,"activity change, negative = inhibition",[2],-2.92% [at 85.7 µM]
same,activity,[3],-4.04%
same,activity,[4],-7.43%
COc1ccc2cc(CNc3ccc(C)cc3)c(=O)n(CC(=O)Nc3cccc(C(F)(F)F)c3)c2c1,activity,[1],-6.71%
same,"activity change, negative = inhibition",[2],-9.44%
same,activity,[3],-13.5%
same,activity,[4],-7.35%
same,Potency,[7],inactive
COc1ccc(-c2nnn3c2nc(N2CCOCC2)c2ccccc23)cc1,activity,[1],-38.9%
same,Potency,[2],19.2 µM (active)
same,activity,[3],-27.8%
same,activity,[4],-35.3%
